A selection: hits, their analogues and other compounds. The true share with any hit is near 28%.
CYP2C9 inh: blocks human cytochrome P450 2C9; 20% of 96,000 active; CYP2C9 Supersomes, luciferin-H conversion, luminescence; P11712; inhibition, % at 5 µM;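 active = blocking of liver enzyme CYP2C9 beyond about 50% at 5 µM, limit read from the data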
CYP2C9 activ: CYP2C9 (human) activation. P11712. recombinant CYP2C9, luciferin-H conversion, luminescence; active compounds read high; factor 1 = untreated enzyme, 0 = blocked. activation factor at 5 µM. 1.4% of 96,000 active;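 active = activation factor of 2 or more for CYP2C9 at a 5 µM dose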;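 note: 0 = sulfaphenazole-blocked wells and 1 = vehicle-only wells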
PTK2B oligo ant: antagonists of human Pyk2 oligomerization | Q14289 | Q293 cells, Pyk2 FERM NanoBiT luminescence; active compounds read low | z-score (the deposit names both 25 µM and 10 µM) | 0.83% of 99,000 active | AID 1347419;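 active = Z-score of -3 or lower, scaled per plate to the spread of control and sample wells; inactive = z-score above -3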;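 note: negative z-score means lost luminescence so less FERM oligomerization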
CYP2C19 inh: human CYP2C19 inhibition | CYP2C19 Supersomes, luciferin-H EGE luminescence, 30 min | inhibition, % at 5 µM | 21% of 96,000 active;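 active = CYP2C19 inhibition above a set limit at 5 µM in the primary screen, cut at about 50% in these data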;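 note: plate controls were negative control wells for no effect and 2.5 mM tranylcypromine positive control for full effect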
Target sequence (P33261 whole entry, looked up): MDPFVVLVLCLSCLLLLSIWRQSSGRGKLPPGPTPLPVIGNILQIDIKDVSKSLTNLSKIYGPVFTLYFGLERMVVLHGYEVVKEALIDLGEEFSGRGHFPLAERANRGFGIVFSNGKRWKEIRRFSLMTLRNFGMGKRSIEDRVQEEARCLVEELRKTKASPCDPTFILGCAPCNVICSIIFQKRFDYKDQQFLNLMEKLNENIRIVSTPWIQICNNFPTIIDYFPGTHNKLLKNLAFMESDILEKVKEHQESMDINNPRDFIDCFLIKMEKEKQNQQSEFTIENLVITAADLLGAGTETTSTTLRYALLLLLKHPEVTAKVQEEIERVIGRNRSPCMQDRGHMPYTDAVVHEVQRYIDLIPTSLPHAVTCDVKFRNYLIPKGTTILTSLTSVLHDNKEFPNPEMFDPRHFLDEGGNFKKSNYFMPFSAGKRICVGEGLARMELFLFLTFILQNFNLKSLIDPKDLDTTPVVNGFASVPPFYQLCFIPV
CYP2C19 activ: activators of human cytochrome P450 2C19; P33261; recombinant CYP2C19, luciferin-H EGE luminescence; active compounds read high; 0 = fully inhibited enzyme, 1 = untreated enzyme; activation factor at 5 µM; 96,000 tested, under 10 active;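 active = activation factor of at least 2 at 5 µM in the primary screen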;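 note: 0 = wells with 2.5 mM tranylcypromine and 1 = vehicle-only wells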
Numbers without * were called inactive; . = not tested or not shown.

SMILES	CYP2C9 inh	CYP2C9 activ	PTK2B oligo ant	CYP2C19 inh	CYP2C19 activ
Cc1cc(-c2ccco2)n(CC(=O)NCc2ccccc2)n1	6	0.9	.	75*	0.3
O=C(CCCOc1ccc(Cl)cc1)Nc1nncs1	68*	0.3	1.1	68*	0.3
Cc1ccc(C(=O)CC2(O)C(=O)N(Cc3ccccc3)c3ccccc32)o1 (stereo not drawn)	-17	1.2	0.67	31	0.7
O=C(NCc1ccncc1)Nc1ccc(Cl)cc1Cl	83*	0.2	0.62	90*	0.1
Cc1cc(=O)oc2c3c4c(cc12)OCCN4CCC3	.	.	0.08	.	.
Cc1cccc(S(=O)(=O)c2c(N)n(/N=C/c3cccnc3)c3nc4ccccc4nc23)c1	36	0.6	-1.4	-8	1.1
CCSc1nnc(NC(=O)CCc2ccccc2)s1	33	0.7	0.91	49	0.5
CC(C)(C)OCC(NC(=O)C(CC(N)=O)NC(=O)OC(C)(C)C)C(=O)OC(C)(C)C (stereo not drawn)	-7	1.1	0.32	3	1
COc1ccc(C(C)=O)cc1CN1C(=O)NC2(CCCCCC2)C1=O	29	0.7	-1.2	88*	0.1
N=C1C(c2nc3ccccc3c(=O)[nH]2)=C(O)CN1CCc1ccccc1	60*	0.4	.	63*	0.4
Cn1c(Sc2ccc(Br)cc2)c(C=O)c2ccccc21	50	0.5	-0.7	27	0.7
CSc1cccc(NC(=O)C2CCN(C(=O)c3ccccc3C)CC2)c1	.	.	0.17	.	.
CCOc1ccccc1OCCCC(=O)N1CCN(S(=O)(=O)c2cccc(F)c2)CC1	36	0.6	-0.05	75*	0.3
CCCc1[nH]nc2c1C(c1ccc(O)c(OC)c1)C(C#N)=C(N)O2 (stereo not drawn)	24	0.8	0.31	60*	0.4
Cc1[nH]n(-c2c(Cl)cc(Cl)cc2Cl)c(=O)c1C=Nc1ccc(S(=O)(=O)N2CCOCC2)cc1	.	.	-0.22	.	.
O=C(NCCCc1ccccc1)c1ccncc1	93*	0.1	0.02	98*	0
CCCCCn1c(Sc2nc3ccccc3s2)nc2c1c(=O)[nH]c(=O)n2C	51*	0.5	-1.2	37	0.6
COc1ccc(OC)c(N(CC(=O)Nc2cccnc2)S(=O)(=O)c2ccccc2)c1	98*	0	-0.28	98*	0
C=CCn1c(C)cc(C(=O)CSc2n[nH]c(N)n2)c1C	-157	2.6*	0.38	26	0.7
CCN(CC)C(=O)Cc1cc(C(=O)O)c2ccccc2n1	-13	1.1	1.2	0	1
COc1cccc2cc(C(=O)N3C(C)CCCC3C)c(=O)oc12 (stereo not drawn)	.	.	-0.56	.	.
Cc1ccc(SCC(=O)Nc2cccc(NC(=O)c3ccco3)c2)cc1	72*	0.3	2.3	32	0.7
CC(=O)N1c2c(cc(Br)cc2S(=O)(=O)NCC2COc3ccccc3O2)CC1C (stereo not drawn)	-81	1.8	-0.71	65*	0.3
O=C(NNC(=O)C1CC1c1ccccc1)Nc1cccc(Cl)c1 (stereo not drawn)	13	0.9	0.43	22	0.8
CCC1SC2=NC(C)=C(C(=O)OCC(C)C)C(/C=C/c3ccccc3OC)N2C1=O (stereo not drawn)	78*	0.2	-0.13	38	0.6
SMILES	CYP2C9 inh	CYP2C9 activ	PTK2B oligo ant	CYP2C19 inh	CYP2C19 activ
CCOC(=O)c1ccccc1NC(=O)CSc1nnnn1C1CCCCC1	72*	0.3	-0.9	25	0.7
Cc1ccc(-c2csc(NC(=O)C3CC=CCC3C(=O)O)c2C(=O)OC(C)C)cc1 (stereo not drawn)	8	0.9	0.85	15	0.9
NS(=O)(=O)c1ccc(NCc2cc(Cl)ccc2OCc2ccccc2F)cc1	28	0.7	-1.4	7	0.9
Cc1cccc(S(=O)(=O)c2c(N)n(/N=C/c3ccco3)c3nc4ccccc4nc23)c1	86*	0.1	-0.2	61*	0.4
O=C(CNS(=O)(=O)c1cccc2nonc12)NCc1ccc(F)cc1	49	0.5	0.03	53*	0.5
COc1cc(NC(=O)CCc2nc(-c3cccs3)no2)cc(OC)c1OC	33	0.7	-0.46	27	0.7
CC1(CCc2ccc(O)cc2)NC(=O)NC1=O (stereo not drawn)	0	1	-0.37	2	1
C=C1CSc2nc3ccccc3c(=O)n21	-7	1.1	0.65	-3	1
